From PubChem BioAssay
Where “and” joins values, the source holds several entries; their conditions need not be identical. Identical values can stand only once. Calls of active or inactive are those of the source.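 The calls were made as follows, unless noted: active = compounds whose cell count with miR-34 switched on is under 0.7 times the count with it off; inactive = the rest.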

What was measured:
[1] = hESC survival regulators, cell-based (AID 493140; call rule not given here;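 also: cells exposed to compounds for four days before counting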); details: human embryonic stem cell survival screen; stronger effect = higher value
[2] = liver-stage malaria parasite growth inhibition, primary screen, cell-based, HepG2, luciferase luminescence, HepG2 viability (AID 624349; in the data active = parasite load remaining mostly below about 12%, no sharp cut-off; inactive = mostly above about 10%;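 also: 100% = mean of DMSO negative control wells on the same plate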); details: P. berghei liver stage in HepG2, luciferase luminescence, concentration not given here; parasite load remaining: stronger effect = lower value; viability: measured here: HepG2 viability without parasites
[3] = sensitizers of A549 cells to miR-34 induction, primary screen, imaging, A549 dox-inducible miR-34, nuclei and caspase counts (AID 1347080); details: A549 miR-34 inducible, Hoechst nuclei count, 48 h
[4] = survival rescue of mitochondrial mutant cells in low glucose, primary screen, MELAS cybrids, Rieske KO mouse fibroblasts, CellTiter-Glo (AID 1508586;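 active = mean z-score across replicates of 1.96 or higher in either the MELAS or the Rieske mutant cell line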;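 also: z relative to plate mean and SD of compound and empty wells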)
[5] = viability rescue of complex I mutant cybrids, primary screen, cell-based, galactose medium, ATP luminescence (AID 1645843;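 active = z-score of at least 1.8 in each of two replicates, scored against plate mean and spread of sample wells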;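 also: positive z means more ATP and so rescue of galactose-driven cybrid death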); details: complex I mutant cybrid cells, 72 h, stronger effect = higher value
[6] = stronger effect = lower value, cell number ratio, induced over uninduced
[7] = measured here: relative caspase fold change +Dox/-Dox
[8] = measured here: total cells with miR-34 induction, stronger effect = lower value
[9] = measured here: total cells without miR-34 induction
[10] = MELAS cybrid survival, CellTiter-Glo 48 h, stronger effect = higher value
[11] = Rieske KO mouse fibroblast survival, CellTiter-Glo 72 h

SMILES	survival [1]	parasite load remaining [2]	viability [2]	fold change [3, 6]	fold change [3, 7]	cell count [3, 8]	cell count [3, 9]	z-score [4, 10]	z-score [4, 11]	z-score [5]
CC(C)(C)CC(C)(C)c1ccc(OCOCCOCCO)c(Cc2cc(C(C)(C)CC(C)(C)C)cc(Cc3cc(C(C)(C)CC(C)(C)C)ccc3OCOCCOCCO)c2OCOCCOCCO)c1	1.75 (inactive)	112% (inactive)	98.8%	0.877 (inactive)	1.23	7920	9040	-2.08 (inactive)	-1.21	
CCCC(=O)Nc1ncnc2c1ncn2[C@@H]1O[C@@H]2OP(=O)(O)OC[C@H]2[C@H]1OC(=O)CCC		71.6% (inactive)	101%	0.912 (inactive)	1.18	9650	10600	0.66 (inactive)	0.0496	
Cc1cc(C=Cc2ccc3cc(N(C)C)ccc3[n+]2C)c(C)n1-c1ccccc1	2.17 (inactive)	0.11% (inactive)	48.8%	1.3 (inactive)	1.04	2390	1840	0.882 (inactive)	0.984	
OC(CCN1CCCCC1)(c1ccccc1)C1C[C@@H]2C=C[C@H]1C2 (stereo partly drawn)		24.7% (inactive)	105%	0.888 (inactive)	1.45	8210	9240	-0.0819 (inactive)	-0.0447	
CC(C)(C)NCC(O)COc1ccccc1C1CCCC1 (stereo not drawn)	4.5 (inactive)	64.8% (inactive)	78.7%	0.898 (inactive)	0.683	7970	8880	-0.603 (inactive)	-0.983	
CC1(C)S[C@@H]2[C@H](NC(=O)COc3ccccc3)C(=O)N2C1C(=O)O (stereo partly drawn) (tested in a mixture with another compound)	4 (inactive)	98.8% (inactive)	75.5%	0.957 (inactive)	0.818	9020	9430	-0.168 (inactive)	-0.00269	
C=CCN1CCCC1CNC(=O)c1cc2[nH]nnc2cc1OC (stereo not drawn)		92.8% (inactive)	100%	0.836 (inactive) and 0.882 (inactive)	1.28 and 0.705	8730 and 8290	10400 and 9410	-0.272 (inactive) and -0.0484 (inactive)	-0.199 and -0.148	
CCC(=O)[C@@]1(C)[C@H](C)C[C@H]2[C@@H]3CCC4=CC(=O)C=C[C@]4(C)[C@H]3[C@@H](O)C[C@@]21C	5.08 (inactive)	104% (inactive)	73.1%	0.901 (inactive)	0.845	7190	7980	-0.53 (inactive)	0.51	
CN[C@@H]1C(O[C@H]2O[C@H](CO)[C@@H](N)[C@H](O)[C@H]2O)O[C@H]2C[C@@H](N)[C@@H](O[C@H]3[C@H](O)[C@@H](O)[C@H](N)C[C@@H]3N)OC2[C@@H]1O (stereo partly drawn)		95.7% (inactive)	72.5%	1.02 (inactive)	0.823	9080	8920	0.718 (inactive)	-0.268	
C=CC1=C(C(=O)O)N2C(=O)[C@@H](NC(=O)/C(=N\OCC(=O)O)c3csc(N)n3)[C@H]2SC1		141% (inactive)	105%	0.851 (inactive)	1.38	8960	10500	0.308 (inactive)	0.0804	
O=C1NCCN1c1ncc([N+](=O)[O-])s1	3.92 (inactive)	95% (inactive) and 83.2% (inactive)	122% and 79.5%	0.899 (inactive)	1.68	8920	9920	0.58 (inactive)	-0.169	
CO[C@@]1(NC(=O)[C@H](C(=O)O)c2ccc(O)cc2)C(=O)N2C(C(=O)O)=C(CSc3nnnn3C)CO[C@@H]21		81.8% (inactive)	98.4%	0.861 (inactive)	1.17	8980	10400	0.452 (inactive)	-0.352	
O=C1Cc2c([nH]c3ccc(Br)cc23)-c2ncccc2N1		39% (inactive)	165%	0.879 (inactive)	0.672	2970	3380	1.05 (inactive)	-2.27	
CO[C@@H]1[C@@H](O[C@@H]2O[C@H](C)[C@@H](O[C@H]3C[C@@](C)(OC(=O)CC(C)C)[C@@H](O)[C@H](C)O3)[C@H](N(C)C)[C@H]2O)[C@@H](CC=O)C[C@@H](C)[C@@H](O)/C=C/C=C/C[C@@H](C)OC(=O)C[C@H]1OC(C)=O		40.7% (inactive)	45.1%	0.924 (inactive)	0.331	7880	8530	-0.757 (inactive)	-0.227	
Cc1c(Cl)cccc1Nc1ncccc1C(=O)O		71.2% (inactive)	70.4%	0.943 (inactive)	0.763	9020	9560	0.72 (inactive)	0.0323	
CC(=O)O[C@H]1C[C@@]2(C)[C@@H](C[C@@H](O)[C@H]3[C@@]4(C)CC[C@@H](O)[C@@H](C)C4CC[C@@]32C)/C1=C(\CCC=C(C)C)C(=O)O (stereo partly drawn)		147% (inactive)	140%	0.911 (inactive)	1.1	8570	9410	-3.27 (inactive)	-2.48	
COc1ccc2cc([C@@H](C)C(=O)O)ccc2c1	10.1 (inactive)	124% (inactive) and 104% (inactive)	101% and 92.4%	0.747 (inactive)	1.43	6320	8450	-0.0303 (inactive)	-0.487	
CC[C@@]1([C@@H]2O[C@@H]([C@H]3O[C@@](O)(CO)[C@H](C)C[C@@H]3C)C[C@@H]2C)CC[C@H]([C@]2(C)CC[C@]3(C[C@H](O)[C@@H](C)[C@@H]([C@@H](C)[C@@H](OC)[C@H](C)C(=O)O)O3)O2)O1 (stereo in doubt)		-0.09% (active)	93.8%	0.901 (inactive)	1.01	2780	3090	-2.78 (inactive)	-1.77	

SMILES	survival [1]	parasite load remaining [2]	viability [2]	fold change [3, 6]	fold change [3, 7]	cell count [3, 8]	cell count [3, 9]	z-score [4, 10]	z-score [4, 11]	z-score [5]
O=C(O)C(O)C(O)C(O)C(O)C(=O)O (stereo not drawn) (tested in a mixture with another compound)	5.33 (inactive)	114% (inactive)	71.7%	0.895 (inactive)	0.792	8860	9910	-1.4 (inactive)	-0.918	
CC1(C)S[C@@H]2[C@H](NC(=O)C(C(=O)O)c3ccsc3)C(=O)N2[C@H]1C(=O)O (stereo partly drawn)		73.9% (inactive)	69.2%	0.946 (inactive)	0.678	9480	10000	0.609 (inactive)	0.365	
CC(=O)O[C@]1(C(C)=O)CC[C@H]2[C@@H]3C=C(Cl)C4=CC(=O)C5CC5[C@]4(C)[C@H]3CC[C@@]21C (stereo partly drawn)	12.6 (inactive)	65.7% (inactive)	68.5%	0.93 (inactive)	0.98	8920	9590	-0.145 (inactive)	0.56	
CC(C)(C)NC[C@@H](O)COc1cccc2c1CCCC2=O	6.25 (inactive)	94.5% (inactive)	97%	0.911 (inactive)	1.14	9750	10700	0.547 (inactive)	0.0254	
CN(C)C/C=C(\c1ccc(Br)cc1)c1cccnc1		45.2% (inactive)	47.6%	0.924 (inactive)	0.86	8480	9180	0.27 (inactive)	0.193	
CN[C@H]1[C@@H](O)[C@H](O[C@H]2[C@@H](O)[C@@H](OC3OC(CN)=CCC3N)[C@H](N)C[C@@H]2N)OC[C@@]1(C)O (stereo partly drawn)		95.5% (inactive)	113%	0.885 (inactive)	1.15	9450	10700	0.354 (inactive)	0.0602	
CNCC(O)c1ccc(OC(=O)C(C)(C)C)c(OC(=O)C(C)(C)C)c1 (stereo not drawn)	4.83 (inactive)	97.5% (inactive) and 55.6% (inactive)	100% and 75.1%	0.893 (inactive)	0.873	8640	9680	-1.22 (inactive)	-0.55	
C=CC[N@@+]12CC[C@]34c5ccccc5N5/C=C6\C7N(/C=C(\C53)[C@@H](C[C@@H]41)/C(=C/CO)C2)c1ccccc1[C@@]71CC[N@@+]2(CC=C)C/C(=C\CO)[C@@H]6C[C@@H]12 (stereo partly drawn)		122% (inactive)	74.4%	0.909 (inactive)	0.771	9290	10200	0.0835 (inactive)	-0.352	
CC[N+](CC)(CC)CCC(O)(c1ccccc1)C1CCCCC1 (stereo not drawn)	3.08 (inactive)	97.4% (inactive)	92.1%	0.878 (inactive)	0.741	8200	9350	-0.675 (inactive)	-0.626	
NC[C@@H]1O[C@H](O[C@H]2[C@@H](O)[C@H](O[C@@H]3[C@@H](O)[C@H](N)C[C@H](N)[C@H]3OC3O[C@H](CO)[C@@H](O)[C@H](O)[C@H]3N)O[C@@H]2CO)[C@H](N)[C@@H](O)[C@@H]1O (stereo partly drawn)		69.5% (inactive)	103%	0.833 (inactive)	1.19	8720	10500	0.673 (inactive)	-0.125	
OCCN1CCN(CC/C=C2/c3ccccc3Sc3ccc(Cl)cc32)CC1	0.583 (inactive)	65.1% (inactive)	62.7%	0.885 (inactive)	0.539	7300	8250	0.382 (inactive)	-0.231	
CC(=O)O[C@]1(C(C)=O)CC[C@H]2[C@@H]3C=C(C)C4=CC(=O)CC[C@@H]4[C@H]3CC[C@@]21C		85.6% (inactive)	73.5%	0.942 (inactive)	0.745	8790	9330	-0.763 (inactive)	-0.219	
C=C(NC(=O)C(=C)NC(=O)c1csc(C2=N[C@H]3c4csc(n4)[C@H]4NC(=O)c5csc(n5)[C@H]([C@@](C)(O)[C@@H](C)O)NC(=O)[C@H]5CSC(=N5)/C(=C\C)NC(=O)[C@H]([C@@H](C)O)NC(=O)c5csc(n5)[C@]3(CC2)NC(=O)[C@H](C)NC(=O)C(=C)NC(=O)[C@H](C)NC(=O)[C@H](C(C)CC)N[C@@H]2C=Cc3c([C@H](C)O)cc(nc3[C@H]2O)C(=O)O[C@@H]4C)n1)C(N)=O (stereo partly drawn)		8.38% (inactive)	102%	0.85 (inactive)	1.56	7430	8740	5.43 (active)	3.6	
O=C(c1cccnc1)N1CCOCC1				0.924 (inactive)	0.837	7970	8630			
CCN(CC)CCNC(=O)c1c(C)[nH]c(C=C2C(=O)Nc3ccc(F)cc32)c1C				0.743 (inactive)	1.2	2230	3000	-0.621 (inactive)	-1.61	
CC1(C)S[C@@H]2[C@H](NC(=O)[C@@H](N)c3ccc(O)cc3)C(=O)N2[C@H]1C(=O)O		98.1% (inactive) and 66.2% (inactive)	75% and 90.3%	0.918 (inactive)	1.48	11000	12000			
O=C1NC(=O)C(=Cc2cccc(C(F)(F)F)c2)S1				0.809 (inactive)	0.469	7740	9570	-0.352 (inactive)	0.482	
CCCCCCCCCCCCCCCCCC(=O)OC(CC(=O)O)C[N+](C)(C)C (stereo not drawn)				0.979 (inactive)	0.6	4490	4590			-1.38 (inactive)
